# Results published in the supplement of paper PMC9694430.
# Tested on: LOC_OS02G08530-cb003
# Assay: thermal shift delta Tm vs DMSO control; higher = stronger stabilization (binding)
# Settings: 12.5 µM; protein concentration 2 µM
# Summary of the method: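 Thermal shift values come from differential scanning fluorimetry on purified rice kinase domains made in E. coli, with melting temperatures obtained from Boltzmann fits. Samples of 19.5 μl held 2 μM kinase, 100 mM potassium phosphate pH 7.5, 150 mM NaCl, 10% glycerol, 5 × SYPRO Orange and compound in DMSO, and were heated from 25°C to 95°C at 0.05°C/s. Each shift is a triplicate mean relative to the DMSO-only protein sample.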
# 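Note: purified Escherichia coli-expressed rice kinase domain construct.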
row,SMILES,thermal shift delta Tm [°C]
1,Oc1c2ccccc2c2c3c(cccc13)N=N2,3.38
2,CSc1cccc(Nc2ncc3cc(-c4c(Cl)cccc4Cl)c(=O)n(C)c3n2)c1,0.12
3,COc1cc(Nc2ncc(F)c(Nc3ccc4c(n3)NC(=O)C(C)(C)O4)n2)cc(OC)c1OC [R406 (free base)],4.18
4,Cc1cn(-c2cc(NC(=O)c3ccc(C)c(Nc4nccc(-c5cnccn5)n4)c3)cc(C(F)(F)F)c2)cn1 [Radotinib],0.67
5,CN1CCN(Cc2ccc(-c3cnc4[nH]cc(-c5ccc6[nH]ccc6c5)c4c3)cc2)CC1,5.47
6,CONC(=O)c1ccccc1Nc1cc(Nc2cc(C)nn2C(C)C)ncc1Cl,1.79
7,CNC(=O)c1cc(Oc2ccc(NC(=O)Nc3ccc(Cl)c(C(F)(F)F)c3)c(F)c2)ccn1 [Regorafenib (BAY 73-4506)],0.93
8,c1cc(-c2cnn3cc(-c4ccc(OCCN5CCCCC5)cc4)cnc23)ccn1 [Dorsomorphin 2HCl],2.18
9,CCCCCCCCCC(=O)CC(O)S(=O)(=O)O (configuration not stated) [Sodium Houttuyfonate],0.25
10,CC(C)[C@H](CO)Nc1nc(Nc2cccc(Cl)c2)c2ncn(C(C)C)c2n1 [Purvalanol A],4.08
11,COc1ccc(Cl)c(Nc2nc3ccccc3nc2NS(=O)(=O)c2cccc(NC(=O)C(C)(C)N)c2)c1 [Pilaralisib (XL147)],0.06
12,CC(C)Oc1ccc(-c2nn([C@@H](C)c3oc4ccc(F)cc4c(=O)c3-c3cccc(F)c3)c3ncnc(N)c23)cc1F,0.12
13,O=C(/C=C/c1ccc2ccccc2n1)c1ccncc1,2.02
14,CC(C)(O)CC(=O)NCCn1ccc2ncnc(Nc3ccc(Oc4cccc(C(F)(F)F)c4)c(Cl)c3)c21,0.93
15,CCOC(=O)c1cnc2ccc(-c3cncc(NS(=O)(=O)c4ccccc4)c3)cn12,1.79
16,N#Cc1c(NC(=O)c2cccc3ccccc23)sc2c1CCCC2 [JNK Inhibitor IX],0.47
17,CN(C)Cc1cccc(N=C(c2ccccc2)c2c(O)[nH]c3cc(C(=O)N(C)C)ccc23)c1,0.71
18,O=c1c(-c2ccc(O)cc2)coc2cc(O)cc(O)c12 [Genistein],1.28
19,CCn1c2ccccc2c2cc(Nc3ccnc(NCCCN4CCOCC4)n3)ccc21,1.04

row,SMILES,thermal shift delta Tm [°C]
1,N#CC(=C(/N)Sc1ccccc1N)/C(C#N)=C(\N)Sc1ccccc1N,1.04
2,CCN(CC)CCCC(C)Nc1nc(C)cc(Nc2ccc3nc(C)cc(N)c3c2)n1 (configuration not stated),0.57
3,c1cn2cc(-c3ccc4cn[nH]c4c3)nc(Nc3ccc(N4CCOCC4)cc3)c2n1 [Entospletinib (GS-9973)],3.77
4,C[C@H]1CNC(=O)c2cnn3ccc(nc23)N[C@H](C)c2cc(F)ccc2O1,2.82
5,CC(C)c1cnn2c(NCc3ccccc3)cc(NCCCCCCN)nc12,0.66
6,C=CC(=O)Nc1cccc(Nc2nc(Nc3ccc(NC4CN(CCF)C4)cc3OC)ncc2C(F)(F)F)c1,3.91
7,CNC(=O)CN1CCC(Oc2cc3c(Nc4cccc(Cl)c4F)ncnc3cc2OC)CC1 [Sapitinib (AZD8931)],0.51
8,"C=CC(=O)Nc1cccc(Nc2nc(Nc3ccc(N4CCN(C(C)=O)CC4)cc3OC)ncc2C(F)(F)F)c1 [Rociletinib (CO-1686, AVL-301)]",5.28
9,O=C(c1ccc(/C=C/c2n[nH]c3ccccc23)cc1)N1CCNCC1,4.1
10,Cc1ccc(NC(=O)c2ccc(CN3CCN(C)CC3)cc2)cc1Nc1nc(-c2cccnc2)cs1 [Masitinib (AB1010)],0.9
11,N#Cc1c(O)c2c(-c3ccc(-c4ccccc4O)cc3)csc2[nH]c1=O,1.2
12,CN1CC[C@H](c2c(O)cc(O)c3c(=O)cc(-c4ccccc4Cl)oc23)[C@H](O)C1 [Flavopiridol (Alvocidib)],1.53
13,Cc1cnc(Nc2ccc(OCCN3CCCC3)cc2)nc1Nc1cccc(S(=O)(=O)NC(C)(C)C)c1,2.64
14,C[C@@H](Oc1ccc2[nH]nc(/C=C/c3cnn(CCO)c3)c2c1)c1c(Cl)cncc1Cl,5.56
15,Nc1cccc(-c2cc3c(Oc4cccc(O)c4)ncnc3[nH]2)c1,1.94
16,CN1CCC(COc2cnc(-c3cccc(Cn4nc(-c5cccc(C#N)c5)ccc4=O)c3)nc2)CC1,0.12
17,"C[C@H](Nc1ncnc2nc[nH]c12)c1cc2cccc(Cl)c2c(=O)n1-c1ccccc1 [Duvelisib (IPI-145, INK1197)]",0.77
18,CCCCNc1ncc(C(=O)NCc2ccc(-n3ccnc3)cc2)c(NC2CCC(O)CC2)n1 (configuration not stated),4.03
